Experimental data published in the supplement of paper PMC4723716.

System: Plasmodium falciparum NF54 gametocytes
Experiment: viability index relative to DMSO control (fraction); higher = less gametocyte killing
Conditions: 12.5 µM, incubation time: 72 h
How it was run: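 In 384-well plates, compound at 12.5 µM was incubated for 72 hr at 37°C under low oxygen with P. falciparum NF54 gametocytes of each stage (I–V) at 0.50% gametocytemia and 1.25% hematocrit in 40 µl of serum-containing medium. Staining used 5 µl of 5 µM MitoTracker Red CMXRos for 20 min, then 5 µl was moved into 40 µl of 500 nM dye in serum-free medium and imaged after 30 min. Dividing the gametocyte particle count by the plate mean of solvent-only wells gave the viability index.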

[1] = gametocyte stage: Stage I viability index
[2] = gametocyte stage: Stage II viability index
[3] = gametocyte stage: Stage III viability index
[4] = gametocyte stage: Stage IV viability index
[5] = gametocyte stage: Stage V viability index

| Structure (SMILES) | viability index [1] | viability index [2] | viability index [3] | viability index [4] | viability index [5] |
| --- | --- | --- | --- | --- | --- |
| O=C(Nc1ccc(Cl)c(Cl)c1)Nc1ccc(Cl)c(Cl)c1 | 0.0437 | 0.0241 | 0.0353 | 0.0918 | 0.104 |
| CCCCCn1c(=N)n(CC(O)COc2cccc(C)c2)c2ccccc21 (stereo not given) | 0.0988 | 0.0949 | 0.32 | 0.459 | 0.221 |
| Cc1cc(C)c2nc(N3CCC(C(=O)NCCCN4CCC(N5CCCCC5)CC4)CC3)sc2c1 | 0.0166 | 0.204 | 0.455 | 0.477 | 0.352 |
| FC(F)(F)c1cccc(Nc2nc(-c3ccccc3)nc3ncccc23)c1 | 1.17 | 1.08 | 1.33 | 1.09 | 1.15 |
| COc1ccc(C=C2SC(Nc3ccc(F)cc3)=NC2=O)c(OC)c1 | 0.76 | 0.669 | 0.676 | 0.646 | 0.558 |
| CCN(CC)CCNc1ccnc2cc(Cl)ccc12 | 0.0376 | 0.295 | 0.789 | 0.726 | 0.626 |
| O=C(Nc1cccc(C(F)(F)F)c1)c1cc(Cl)ccc1O | 0.00552 | 0.00676 | 0.0184 | 0.0669 | 0.11 |
| COc1ccc(-c2cc(=O)oc3c4c(ccc23)OCN(Cc2ccc(F)cc2)C4)cc1 | 0.0192 | 0.0833 | 0.406 | 0.516 | 0.545 |
| COc1ccc(CCN2CCC(CN(C)Cc3cnn(-c4ccccc4)c3)CC2)cc1 | 0.203 | 0.496 | 0.508 | 0.498 | 0.418 |
| COC(=O)c1ccc(C2C3=C(O)CC(c4ccc(F)cc4)CC3=Nc3ccccc3N2C(=O)c2ccccc2)cc1 (stereo not given) | 0.00524 | 0.005 | 0.0149 | 0 | 0 |
| O=C(NC1CCN(Cc2ccccc2)CC1)c1cc(C(=O)NC2CCN(Cc3ccccc3)CC2)cc(C(=O)NC2CCN(Cc3ccccc3)CC2)c1 | 0.0629 | 0.0649 | 0.0393 | 0.0475 | 0.013 |
| O=C(Nc1ccc(F)c(Cl)c1)Nc1ccc(Cl)c(Cl)c1 | 0.0409 | 0.0309 | 0.0835 | 0.17 | 0.165 |
| CCN(CC)c1ccc(NC(=O)c2cccs2)cc1 | 0.716 | 0.659 | 0.758 | 0.936 | 1.04 |
| O=C(Nc1ccsc1C(=O)NC1CCCCC1)c1ccc(F)cc1 | 0.93 | 0.729 | 0.965 | 0.933 | 0.945 |
| Cc1ccccc1OCCSc1nc2ccc(NC(=O)c3ccccc3)cc2s1 | 0.83 | 0.863 | 0.944 | 0.835 | 0.922 |
| N#Cc1nc(Cc2cccc3ccccc23)oc1N1CCN(C(c2ccccc2)c2ccccc2)CC1 | 1.12 | 0.93 | 1.23 | 0.968 | 1.16 |
| O=c1cc(NC2CCN(CCCc3ccccc3)CC2)c2cc(Cl)ccc2o1 | 0.028 | 0.408 | 0.815 | 0.848 | 0.675 |
| O=C(NC1CCCC1)c1ccc(N2CCC(NCc3cccc(C(F)(F)F)c3)CC2)cc1 | 0.243 | 0.573 | 0.76 | 0.76 | 0.604 |
| COc1ccc(C)c2sc(N(Cc3cccnc3)C(=O)c3ccc(C#N)cc3)nc12 | 0.441 | 0.704 | 0.95 | 0.794 | 1.01 |
| COc1ccccc1N1CCN(C(CNS(=O)(=O)c2ccc(Cl)cc2)c2cccnc2)CC1 (stereo not given) | 0.188 | 0.564 | 1.04 | 0.815 | 0.912 |
| CCCCC(O)(c1ccc(Cl)cc1)C(CN1CCOCC1)c1ccc(Cl)cc1 (stereo not given) | 0.941 | 0.896 | 0.871 | 0.763 | 0.701 |
| Cc1cccc(N2C(=O)C3C(C2=O)C2(c4ccccc4)C(=O)C3(c3ccccc3)C(c3ccc4c(c3)OCO4)=C2c2ccc3c(c2)OCO3)c1 (stereo not given) | 1.16 | 0.896 | 1.08 | 0.886 | 1.03 |
| Cc1ccc(N2C3c4ccccc4N(S(=O)(=O)c4ccc(C)cc4)C2c2ccccc2N3S(=O)(=O)c2ccc(C)cc2)cc1 | 0.687 | 0.77 | 0.928 | 0.93 | 0.978 |
| Cc1c(C)n(Cc2ccc(F)cc2)c2ccc(C(=O)NCc3ccco3)cc12 | 0.478 | 0.756 | 0.932 | 0.827 | 1 |
| COc1ccc2c(c1)OC(O)(C(F)(F)C(F)(F)F)CC2=O (stereo not given) | 0.676 | 0.929 | 1.15 | 0.97 | 1.11 |
| CCCc1c(C)nc2ccc(Br)cc2c1O | 0.777 | 0.706 | 0.893 | 0.965 | 0.753 |
| CCCCc1c(CCC)c(=N)c2ccccc2n1C | 1.05 | 0.911 | 1 | 0.918 | 0.701 |

| Structure (SMILES) | viability index [1] | viability index [2] | viability index [3] | viability index [4] | viability index [5] |
| --- | --- | --- | --- | --- | --- |
| O=C(Nc1ccc(CN2CCOCC2)cc1)c1ccc(-c2cc(Cl)ccc2Cl)o1 | 0.302 | 0.64 | 1.15 | 1.04 | 1.04 |
| COCCNCC(O)Cn1c2ccc(Cl)cc2c2cc(Cl)ccc21 (stereo not given) | 0.105 | 0.0937 | 0.407 | 0.511 | 0.429 |
| O=C(Nc1ccccc1O)c1ccc(Oc2cccc(C(=O)Nc3ccccc3O)c2)cc1 | 0.00331 | 0.161 | 0.434 | 0.456 | 0.462 |
| COc1cccc(-c2nn(C)c3sc(C(=O)NCCN4CCN(c5ccccc5F)CC4)cc23)c1 | 0.0431 | 0.436 | 0.777 | 0.836 | 0.835 |
| Cc1ccc(OCCCCCCNCCO)c(C)c1 | 1.13 | 1.04 | 1.05 | 0.934 | 0.909 |
| CC(C)(C)c1ccc(C(=O)Nc2nc3ccccc3s2)cc1 | 0.787 | 0.834 | 0.813 | 0.812 | 0.736 |
| COc1ccc(Nc2nc(NN=Cc3ccc(O)cc3)nc(Nc3ccc([N+](=O)[O-])cc3)n2)cc1 | 0.00437 | 0.05 | 0.233 | 0.142 | 0 |
| Oc1ccccc1CN1CCC2(CCCN(Cc3ccccc3F)C2)C1 (stereo not given) | 0.0166 | 0.161 | 0.509 | 0.657 | 1.07 |
| O=C(Nc1ccc(Br)cc1)Nc1cccc(Cl)c1 | 0.341 | 0.542 | 0.816 | 0.936 | 0.451 |
| CCOc1ccc(N2C(N)=NC(N)=NC2(C)C)cc1 | 1.12 | 0.909 | 0.844 | 0.959 | 1.08 |
| COc1ccc(C2c3ccc4ccccc4c3Oc3ncn(CCCN(C)C)c(=N)c32)cc1 (stereo not given) | 0.0367 | 0.0483 | 0.0339 | 0.0316 | 0 |
| CCC(c1ccccc1)c1nn2c(-c3cccs3)nnc2s1 (stereo not given) | 1.04 | 0.992 | 1.07 | 0.875 | 0.725 |
| CN1CCN(c2c3c(c(C#N)c4nc5ccccc5n24)CCC3)CC1 | 1.02 | 0.865 | 1.03 | 1.05 | 0.846 |
| Cc1cc(NCCN2CCCCC2)c2ccc3ccccc3c2n1 | 0.0508 | 0.404 | 0.536 | 0.495 | 0.132 |
| COc1ccc(C(=O)Nc2nonc2-c2ccc(OC)c(OC)c2)cc1Cl | 0.564 | 0.401 | 0.487 | 0.568 | 0.736 |
| CCOc1cc(Br)c(C(C)NC(=O)c2cccc(OC)c2)cc1OCC (stereo not given) | 0.465 | 0.412 | 0.58 | 0.748 | 0.648 |
| COc1ccc(-c2cc3c(nn2)-c2ccccc2C3=O)cc1 | 0.713 | 0.675 | 0.735 | 0.693 | 1 |
| Cc1ccc(-c2nc3ccccc3o2)cc1NCc1cc(Cc2ccccc2)ccc1O | 0.0201 | 0.0666 | 0.389 | 0.513 | 0.792 |
| CN(C)c1ccc(C(O)(c2ccc(N(C)C)cc2)c2ccc(N(C)C)cc2)cc1 | 0.157 | 0.0203 | 0.0948 | 0.0608 | 0.11 |
| CCOc1ccc(Nc2c3ccccc3nc3ccccc23)cc1 | 0.0245 | 0.165 | 0.444 | 0.351 | 0.584 |
| COc1ccccc1CNC(=O)C1c2ccccc2C(=O)N(CC(C)C)C1c1cccs1 (stereo not given) | 0.951 | 0.807 | 1.01 | 0.976 | 1 |
| COc1ccc2c(c1OC)C(=O)N1c3ccccc3N=C(c3ccc(C)cc3)CC21 (stereo not given) | 0.899 | 0.674 | 0.951 | 0.94 | 0.987 |
| O=C(NCC1Cc2cccc(-c3ccncc3)c2O1)c1csc2c1CCCC2 (stereo not given) | 1.09 | 1.09 | 0.945 | 1.04 | 1.11 |
| CC1CCCCN1CCCNC(=O)c1ccc2c(c1)sc1nc(-c3ccc(F)cc3)cn12 (stereo not given) | 0.113 | 0.443 | 1.05 | 1.2 | 1 |
| C=C(C)CCC(C)N1CCC(N2CCC(C(=O)NCCc3ccccc3)CC2)CC1 (stereo not given) | 0.538 | 0.665 | 0.948 | 0.845 | 0.758 |
| Cc1cc(Nc2cccc(F)c2)nc(NCc2ccccc2)n1 | 0.0365 | 0.436 | 0.825 | 1.01 | 0.429 |
